The panel holds about 79,000 compounds, 15% with a hit somewhere; the sample as a whole holds those more often. Values without a mark were called inactive. Calls of active or inactive are those of the source. No stated cut-off is given here; in the data, active means growth inhibition above about 70%; inactive means the rest. Where a SMILES comes first, the peptide text is derived from it. Bridges are numbered along the chain shown (N, C = ends). [ ]: non-standard residue; d: D form. NMeV = CN[CH](C(=O)O)C(C)C; Sar = CNCC(=O)O
Columns and labels:
[1] = NCI Yeast Anticancer Drug Screen. Data for the rad50 strain (AID 155);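 further: 0% = growth of vehicle-only cultures of the same strain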; details: S. cerevisiae rad50 strain growth inhibition, stronger effect = higher value
In short: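 Readout: growth inhibition relative to vehicle-treated cultures. Compound exposure was carried out in a genetically defined yeast strain deficient in DNA damage repair.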

[2] = NCI Yeast Anticancer Drug Screen. Data for the mec2-1 strain (AID 157); details: S. cerevisiae mec2-1 strain, stronger effect = higher value
In short: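 Vehicle-treated cultures served as reference for growth inhibition of compound-exposed mec2-1 yeast.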

[3] = NCI Yeast Anticancer Drug Screen. Data for the sgs1 mgt1 strain (AID 161);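 further: 0% = growth of cultures given vehicle only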; details: S. cerevisiae sgs1 mgt1 strain, stronger effect = higher value
In short: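 Mutant yeast exposed to compound; growth scored against vehicle-only wells.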

[4] = NCI Yeast Anticancer Drug Screen. Data for the cln2 rad14 strain (AID 165);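 further: 0% = growth equal to vehicle treated cultures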; details: S. cerevisiae cln2 rad14 strain, stronger effect = higher value
In short: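 Each compound was tested on cln2 rad14 yeast. Inhibition of growth was calculated against vehicle-exposed controls.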

[5] = NCI Yeast Anticancer Drug Screen. Data for the bub3 strain (AID 167); details: S. cerevisiae bub3 mutant strain, stronger effect = higher value
In short: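 Readout: yeast growth inhibition, expressed relative to vehicle-only wells. The test organism is a mutant strain from a panel with lesions in DNA repair or checkpoint genes.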

[6] = NCI Yeast Anticancer Drug Screen. Data for the mlh1 rad18 strain (AID 175); details: S. cerevisiae mlh1 rad18 strain growth inhibition, stronger effect = higher value
In short: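 Vehicle-treated cultures served as the reference for growth inhibition in a yeast strain carrying DNA damage repair alterations exposed to each compound.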

[7] = at 5.0 µM (retest, dose inferred, filed as 0.5)
[8] = at 50.0 µM (retest, dose inferred, filed as 5.0)

| Compound | growth inhibition [1, 7] | growth inhibition [1, 8] | growth inhibition ([1]; at 50.0 µM) | growth inhibition [2, 7] | growth inhibition [2, 8] | growth inhibition ([2]; at 50.0 µM) | growth inhibition [3, 7] | growth inhibition [3, 8] | growth inhibition ([3]; at 50.0 µM) | growth inhibition [4, 7] [%] | growth inhibition [4, 8] | growth inhibition ([4]; at 50.0 µM) | growth inhibition [5, 7] | growth inhibition [5, 8] | growth inhibition ([5]; at 50.0 µM) | growth inhibition [6, 7] [%] | growth inhibition [6, 8] | growth inhibition ([6]; at 50.0 µM) |
| --- | --- | --- | --- | --- | --- | --- | --- | --- | --- | --- | --- | --- | --- | --- | --- | --- | --- | --- |
| CC(C)C1(C)C(C#N)(C#N)C1(C#N)C#N | -94% | 94% (active) | 79.8% (active) | -35% | 92% (active) | 91.5% (active) | -46% | 90% (active) | 95.5% (active) | -46 | 22% | 48.4% | -39% | 91% (active) | 92% (active) | -77 | 94% (active) | 95.8% (active) |
| ClC(Cl)(Cl)/C=C/c1cnc2ccccc2n1 | 2% | 99% (active) | 15.6% | 1% | 99% (active) | 5.95% | 1% | 99% (active) | 49.3% | -3 | 99% (active) | -2% | -3% | 99% (active) | 85.7% (active) | 3 | 99% (active) | 30.2% |
| CCCCCCCCCCCCCCCCSC(=NC)NC | 89% (active) | 99% (active) | 99.4% (active) | 98% (active) | 99% (active) | 99.2% (active) | 98% (active) | 100% (active) | 99.3% (active) | 25 | 99% (active) | 98.2% (active) | 84% (active) | 99% (active) | 99.1% (active) | 67 | 98% (active) | 98.7% (active) |
| CC1CCC(C(C)C2C(O)CC3C4CCC5CC(O)CCC5(C)C4CCC32C)NC1 (configuration not stated) | 3% | 98% (active) | 91.8% (active) | 1% | 96% (active) | 82.2% (active) | 6% | 97% (active) | 93.2% (active) | -4 | 96% (active) | 90% (active) | 2% | 95% (active) | 90% (active) | 4 | 97% (active) | 92.9% (active) |
| COC(OC)C1C2C3C=CC(C4C(=O)OC(=O)C34)C12 (configuration not stated) | -5% | 0% | 76.5% (active) | -16% | -4% | 98.4% (active) | -15% | -13% | 29.4% | -2 | -5% | 98.3% (active) | 0% | 14% | 97.2% (active) | 6 | 2% | 98.6% (active) |
| COCCn1cc(F)c(=O)[nH]c1=O | 15% | 16% | -8.7% | 0% | 2% | -2.25% | 3% | 47% | 33.2% | 6 | 8% | 46.3% | 8% | 5% | -20.6% | 9 | 20% | -5.45% |
| CCCCCN(CCCCC)C(=O)CCl | -2% | 30% | 68.6% | -3% | 15% | 53.5% | -3% | 10% | 69.2% | 8 | 7% | -6.75% | 12% | 58% | 82.5% (active) | -1 | 23% | 85.3% (active) |
| CC1(C(=O)O)CCC2(C)CCC3(C)C(=CC(=O)C4C5(C)CCC(O)C(C)(C)C5CCC43C)C2C1 (configuration not stated) | 12% | 61% | 52.4% | 23% | 78% (active) | 64.8% | 10% | 74% (active) | 65% | 30 | 84% (active) | 75.7% (active) | 29% | 78% (active) | 60.5% | 18 | 80% (active) | 71.3% (active) |
| CC(C)(C)C(=O)CC(=O)C(F)(F)C(F)(F)C(F)(F)F.CC(C)(C)C(=O)CC(=O)C(F)(F)C(F)(F)C(F)(F)F.CC(C)(C)C(=O)CC(=O)C(F)(F)C(F)(F)C(F)(F)F.[Gd] | -7% | 79% (active) | 89.3% (active) | -9% | 85% (active) | 91.4% (active) | 3% | 82% (active) | 90.7% (active) | 9 | 87% (active) | 82.7% (active) | -17% | 96% (active) | 89.2% (active) | -7 | 93% (active) | 88.8% (active) |
| CCOC(=O)c1nc(SC)sc1NC(=O)c1ccccc1Cl | 1% | 1% | 19.4% | -5% | -5% | -15.6% | 4% | 4% | 77.8% (active) | -13 | -13% | 27.8% | -14% | -14% | 30.4% | -5 | -5% | -8.2% |
| O=[N+]([O-])c1cccn2nc(C3OC(CO)C(O)C3O)nc12 (configuration not stated) | 3% | 13% | -11.2% | -3% | -2% | -4.8% | 0% | 7% | -14.7% | 3 | -4% | 34.4% | 0% | -1% | -11.4% | -2 | 3% | -4.65% |
| CC1(c2ccccc2)NC(=O)N(CC(=O)N(c2ccccc2)c2ccccc2)C1=O (configuration not stated) | 12% | 28% | 49.4% | 15% | 33% | 23.6% | 9% | 30% | 33.5% | 14 | 55% | 40.5% | 8% | 38% | 33.7% | 12 | 39% | 52.1% |
| O=C(/C=C(\C(=O)c1ccccc1)N(/C(=C/C(=O)c1ccccc1)C(=O)c1ccccc1)c1ccccc1)c1ccccc1 | 2% | 30% | 92.2% (active) | -3% | 13% | 88.8% (active) | -5% | 30% | 90.8% (active) | -2 | -21% | 83.5% (active) | 0% | 34% | 88.4% (active) | 0 | 12% | 92.7% (active) |
| O=C1Nc2c(ccc(Cl)c2I)C1=O | -28% | 97% (active) | 92.2% (active) | -3% | 99% (active) | 94.3% (active) | -13% | 70% (active) | 92.3% (active) | 9 | 98% (active) | 91.2% (active) | -5% | 98% (active) | 91.6% (active) | -27 | 99% (active) | 91.7% (active) |
| Cc1cccc(C)c1O | 17% | 99% (active) | 99% (active) | -1% | 99% (active) | 98.5% (active) | 0% | 98% (active) | 98.8% (active) | -9 | 98% (active) | 97.8% (active) | 3% | 91% (active) | 98.5% (active) | 5 | 99% (active) | 99.5% (active) |
| O=C1OC2(CCCC2)OC1c1ccccc1 (configuration not stated) | 2% | -7% | 14.9% | -1% | 2% | -17.6% | -2% | -7% | -9.7% | -4 | 0% | 72.2% (active) | -5% | -4% | 13.2% | -5 | -9% | -6.4% |
| O=C(CCCN1CCC(C(O)c2ccc(F)cc2)CC1)c1ccc(F)cc1 (configuration not stated) | 37% | 86% (active) | 71.5% (active) | 33% | 78% (active) | 69.5% | 47% | 95% (active) | 79.8% (active) | 47 | 87% (active) | 68% | 53% | 97% (active) | 75.8% (active) | 62 | 89% (active) | 68.5% |
| CC(C)C1NC(=O)C(N)C(C)OC(=O)C(C(C)C)N(C)C(=O)CN(C)C(=O)C2CCCN2C1=O (configuration not stated) (tested in a mixture with another compound) (H-TVP[Sar][NMeV]; ester 1-C; configuration not given here) | 21% | 94% (active) | 89.1% (active) | 10% | 97% (active) | 92.2% (active) | 18% | 91% (active) | 90.3% (active) | 39 | 95% (active) | 87.5% (active) | 16% | 96% (active) | 90.8% (active) | 11 | 95% (active) | 90.2% (active) |
| O=C1CC(c2ccccc2)NN1 (configuration not stated) | -108% | 92% (active) | 90.9% (active) | -42% | 94% (active) | 90.5% (active) | -51% | 89% (active) | 69.8% | -62 | 93% (active) | 87.8% (active) | -71% | 87% (active) | 88.2% (active) | -114 | 93% (active) | 86.5% (active) |

From PubChem BioAssay (NCI)
